The values below come from PubChem BioAssay AID743449 (Broad Institute, 2014).

The campaign covered roughly 9,900 compounds. About 90 (0.9%) were called active. Inconclusive results (about 2%) are left out. The sample as a whole holds a higher share of actives than the screen did. Unmarked numbers belong to inactive results.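 The calls were made as follows: active = mean normalized replicate activity at least 50 and at least half of replicates each reaching 50; inconclusive = only one of the two criteria met; inactive = neither criterion met.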

A short description of the test: reduction of CTGF mRNA in DLD1 cells – DLD1 colon cancer cells, RT-qPCR, single point, primary screen (AID 743449).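 Also: 0% = neutral control wells and 100% = dasatinib control wells; higher means stronger suppression of CTGF expression like dasatinib.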 The note with it: 24 h, at 12.5 µM, hits give high values. On the technique in general: Quantitative PCR measures a nucleic acid by following its amplification.
By inhibition is commonly meant the change of the read-out against control, counted positive when it falls. For `O=C(Nc1ccc(C(F)(F)F)cc1)Nc1ccc2c(c1)[C@H]1C[C@H](CC(=O)N3CCc4ccccc4C3)O[C@H](CO)[C@H]1O2`, the inhibition was 41.9%.

Take `COc1ccc(NC(=O)N2CCCCN3[C@H](C2)[C@@H](c2ccc(-c4ccccc4F)cc2)[C@@H]3CO)cc1`: the inhibition is -27.6%.

`C[C@@H]1CN([C@H](C)CO)C(=O)Cc2cc(N(C)C)ccc2O[C@H]1CN(C)Cc1ccc(-c2ccccc2)cc1`: the inhibition was -24.6%.

Consider `CC(C)[C@H]1C(=O)N[C@H](c2cccc(Cl)c2)CC=CC[C@H](C)Oc2ccccc2C(=O)N1C` (mixture of isomers), for which the inhibition is -2.2%.

As to `C/C=C/c1ccc([C@H]2[C@@H](CNC(=O)CC3CC3)N(C(=O)CC)[C@H]2CO)cc1`, the inhibition was -13.1%.

Take `C[C@H](CO)N1C[C@H](C)[C@H](CN(C)C(=O)c2cc(-c3ccccc3)on2)OCc2cnnn2CCCC1=O`: the inhibition is 29.3%.

Consider `CN1C(=O)c2cc(NC(=O)c3cccc(Cl)c3)ccc2OC[C@H]2O[C@@H](CC(=O)NC3CCCCC3)CC[C@H]21`, for which the inhibition was 19.3%.

As to `COc1ccc2c3c([nH]c2c1)[C@H](CO)N(C(=O)c1ccccn1)CC31CCN(S(C)(=O)=O)CC1`, the inhibition was -21.9%.

Turning to `COc1cccc(C(=O)Nc2ccc3c(c2)C(=O)N(C)[C@@H]2CC[C@H](CC(=O)N[C@@H](C)c4ccccc4)O[C@@H]2CO3)c1`, the inhibition is -43.4%.

`Cc1ccc(S(=O)(=O)N[C@@H]2C=C[C@@H](CC(=O)NCc3ccc(Cl)c(Cl)c3)O[C@H]2CO)cc1`: the inhibition was 31%.

As to `CNC[C@@H]1Oc2c(NC(=O)Nc3cccc4ccccc34)cccc2C(=O)N([C@@H](C)CO)C[C@H]1C`, the inhibition is 17%.

On to `C[C@H](CO)N1C[C@H](C)[C@H](CN(C)C(=O)Nc2ccc3c(c2)OCO3)Oc2c(NC(=O)c3nc4ccccc4s3)cccc2C1=O`, for which the inhibition is 14.1%.

For the compound `CC(=O)N1CCCCN2[C@@H](CO)[C@H](c3ccc(-c4ccccc4)cc3)[C@@H]2C1`, the inhibition is 62% (active).

As to `O=C(c1cccc(F)c1)N1CCCCN2[C@H](CO)[C@@H](c3ccc(C#CC4(O)CCCC4)cc3)[C@@H]2C1`, the inhibition is -4.53%.

As for `C[C@@H]1CN([C@H](C)CO)C(=O)c2cccc(NC(=O)c3nc4ccccc4s3)c2O[C@@H]1CN(C)C(=O)Nc1ccc2c(c1)OCO2`, the inhibition was 6.24%.

As for `CO[C@@H]1CN(C)C(=O)c2cc(NC(=O)Nc3cccc(Cl)c3)ccc2OC[C@@H](C)N(C(=O)Nc2c(C)noc2C)C[C@H]1C`, the inhibition was 19.6%.

For `O=C(Nc1ccc2c(c1)[C@H]1C[C@@H](CC(=O)N3CCc4ccccc4C3)O[C@H](CO)[C@H]1O2)c1ccc2c(c1)OCO2`, the inhibition was 56.2% (active).

Regarding `CO[C@@H]1CN(C)C(=O)c2ccc(NC(=O)c3nc4ccccc4s3)cc2OC[C@@H](C)N(Cc2cccnc2)C[C@H]1C`, the inhibition was 68.4% (active).

For `CCC(=O)N1C[C@@H](C)[C@@H](OC)CN(C)C(=O)c2cc(NC(=O)Nc3ccc(Cl)cc3)ccc2OC[C@H]1C`, the inhibition is -27.4%.

For `COc1ccc(NC(=O)N(C)C[C@H]2Oc3c(NC(=O)CCCCCC(=O)Nc4ccccc4N)cccc3C(=O)N([C@H](C)CO)C[C@@H]2C)cc1`, the inhibition is 51% (active).

With `C/C=C/c1ccc2c(c1)[C@@H]1[C@@H](CCN1S(=O)(=O)c1ccccc1OC)[C@H](CO)N2C`, the inhibition was -5.93%.

For `O=C(Nc1ccc2c(c1)[C@H]1C[C@H](CC(=O)N3CCc4ccccc4C3)O[C@H](CO)[C@H]1O2)c1ccc2c(c1)OCO2`, the inhibition was 17%.

Consider `CN1CCN(C(=O)C[C@H]2CC[C@H]3[C@@H](COc4ccc(NC(=O)C5CCOCC5)cc4C(=O)N3C)O2)CC1`, for which the inhibition was -56%.

For `CCNC(=O)c1cc2c(c(-c3cccc(-c4cncnc4)c3)n1)[C@H](CCO)N(C(C)=O)C2`, the inhibition was -8.43%.

On to `CCc1nc(N2[C@H](CO)[C@@H](c3ccccc3-c3ccc(F)cc3)[C@@H]2C#N)sc1C`, for which the inhibition is 55.4% (active).

On to `COc1ccc(S(=O)(=O)N(C)C[C@@H]2Oc3c(NC(=O)c4nc5ccccc5s4)cccc3C(=O)N([C@@H](C)CO)C[C@@H]2C)cc1`, for which the inhibition was 34.9%.

`COCC(=O)N1CC(=O)N2[C@H](CO)[C@H](c3ccc(C#CC4CC4)cc3)[C@@H]2C1`: the inhibition was -14.5%.

`O=C(CN1CCOCC1)N1CC[C@@H]2[C@H](CO)Nc3ccc(-c4ccccc4F)cc3[C@@H]21`: the inhibition was -17.8%.

On to `O=C(Nc1ccccc1F)N1C[C@@H]2[C@H](c3ccccc31)[C@@H](CO)N2C(=O)Cc1cccnc1`, for which the inhibition is 7.57%.

Take `CCS(=O)(=O)Nc1ccc2c(c1)C(=O)N(C)C[C@H](OC)[C@H](C)CN(C(=O)c1ccc3c(c1)OCO3)[C@@H](C)CO2`: the inhibition is -9.16%.

As to `COC(=O)C[C@H]1CC[C@@H](N)[C@@H](CO)O1`, the inhibition was 15.9%.

As for `O=C(Nc1ccc2c(c1)[C@@H]1C[C@@H](CC(=O)N3CCc4ccccc4C3)O[C@H](CO)[C@@H]1O2)c1ccc2c(c1)OCO2`, the inhibition is 21.2%.

With `O=C(Nc1ccc2c(c1)[C@@H]1C[C@H](CC(=O)N3CCc4ccccc4C3)O[C@H](CO)[C@@H]1O2)c1ccc2c(c1)OCO2`, the inhibition is -19.3%.

For `CC(C)(C)[S@@](=O)N1Cc2cc(C(=O)NCCc3ccncc3)nc(-c3cccc(-c4cccc(C#N)c4)c3)c2[C@H]1CCO`, the inhibition was 67.3% (active).

For `Cc1ccc(S(=O)(=O)N2CC[C@@H]3[C@H](CO)Nc4ccc(-c5cccc(C(=O)N(C)C)c5)cc4[C@@H]32)cc1`, the inhibition is -15%.

For the compound `COc1ccc2c3c(n(C)c2c1)[C@@H](CO)N(Cc1ccncc1)CC31CN(C(=O)Nc2cccc(F)c2)C1`, the inhibition was 52.9% (active).

Regarding `Cc1cccc(-c2ccc([C@H]3[C@@H](CO)N4CCCCN(S(=O)(=O)c5ccccc5F)C[C@@H]34)cc2)c1`, the inhibition is -8.63%.

Turning to `COc1ccccc1NC(=O)N1CCCCN2[C@H](CO)[C@H](c3ccc(-c4cccc(C#N)c4)cc3)[C@@H]2C1`, the inhibition is 52.5% (active).

For the compound `CO[C@@H](CN(C)Cc1cc(F)ccc1F)[C@@H](C)CN([C@H](C)CO)S(=O)(=O)c1ccc(C)cc1`, the inhibition was 14.9%.

In the case of `CO[C@@H]1CC[C@H]2CCOc3ccc(C#N)cc3C(=O)N(C)C[C@@H](c3ccccc3)CC(=O)N(C)C[C@@H]1O2`, the inhibition was -20.2%.

Consider `CCN1Cc2cc(C(=O)Nc3nccs3)nc(-c3cccc(C4=CCCC4)c3)c2[C@H]1CCO`, for which the inhibition was -15.8%.

Turning to `COc1ccc([C@H]2C/C=C\C[C@@H](c3ccc4c(c3)OCO4)NC(=O)[C@@H](c3ccccc3)CC(=O)N2)c(OC)c1`, the inhibition was 58.4% (active).

Take `C[C@H]1CN([C@@H](C)CO)C(=O)c2ccccc2-c2ccccc2CO[C@H]1CN(C)S(=O)(=O)c1cn(C)cn1`: the inhibition is 10.4%.

As to `O=C(NCc1cccc(F)c1)[C@H]1[C@H](CO)[C@H]2Cn3c(ccc(-c4ccncc4)c3=O)[C@@H]1N2CC1CC1`, the inhibition is -29.8%.

Take `CCCN1C[C@@H](C)[C@H](OC)CN(C)C(=O)c2cc(NS(=O)(=O)c3ccccc3)ccc2OC[C@@H]1C`: the inhibition is -22.6%.

Consider `CC(C)NC(=O)N[C@@H]1CC[C@H](CC(=O)NCCCN(C)C)O[C@@H]1CO`, for which the inhibition is 50.2% (active).

Turning to `O=C(c1cccc(F)c1)N1CCCCN2[C@@H](CO)[C@H](c3ccc(C#CC4(O)CCCC4)cc3)[C@@H]2C1`, the inhibition is 68.7% (active).

On to `NCC[C@H]1CC[C@H](NC(=O)NC2CCCCC2)[C@@H](CO)O1`, for which the inhibition was 23.6%.

Take `CC(C)NC(=O)N[C@H]1CC[C@H](CC(=O)NCCCN(C)C)O[C@@H]1CO`: the inhibition was 12%.

As to `CC(C)c1cccc(NC(=O)C[C@H]2CC[C@H]3[C@@H](COc4ccc(NC(=O)NCc5ccccc5)cc4C(=O)N3C)O2)c1`, the inhibition was 22.2%.

As to `Cc1ccc(S(=O)(=O)N[C@H]2C=C[C@H](CC(=O)NCc3ccc(Cl)c(Cl)c3)O[C@H]2CO)cc1`, the inhibition was 52.5% (active).

Turning to `OC[C@@H]1[C@@H](c2ccc(-c3cccnc3)cc2)[C@H]2CN(Cc3ccccn3)CCCCN12`, the inhibition was -1.92%.

As for `CCc1nc(N2[C@H](CO)[C@H](c3ccccc3-c3ccc(F)cc3)[C@@H]2C#N)sc1C`, the inhibition is -17.7%.

For `C[C@H](CO)N1C[C@H](C)[C@@H](CN(C)C(=O)c2cc(-c3ccccc3)on2)OCc2cnnn2CCCC1=O`, the inhibition was -12.2%.

With `COc1ccc(NC(=O)N(C)C[C@H]2Oc3c(NC(=O)CCCCCC(=O)Nc4ccccc4N)cccc3C(=O)N([C@@H](C)CO)C[C@@H]2C)cc1`, the inhibition was 30.8%.

Turning to `C[C@@H]1CN([C@H](C)CO)C(=O)c2ccccc2-c2ccccc2CO[C@@H]1CN(C)Cc1ccc2c(c1)OCCN2C`, the inhibition is 68.3% (active).

Regarding `C[C@H]1CN([C@@H](C)CO)C(=O)c2ccccc2-c2ccccc2CO[C@H]1CN(C)Cc1ccc(Oc2ccccc2)cc1`, the inhibition is 47.8%.

In the case of `COCc1cn(CC[C@@H]2CC[C@@H](NC(=O)Nc3c(C)noc3C)[C@@H](CO)O2)nn1`, the inhibition was 4.39%.

For the compound `CC(C)NC(=O)N[C@@H]1CC[C@@H](CC(=O)NCCCN(C)C)O[C@H]1CO`, the inhibition is 1.3%.

In the case of `O=C(Nc1ccc2c(c1)[C@H]1C[C@@H](CC(=O)N3CCc4ccccc4C3)O[C@@H](CO)[C@H]1O2)c1ccc2c(c1)OCO2`, the inhibition is 61.8% (active).

`COc1cccc(C#Cc2ccc3c(c2)O[C@H](CN(C)C(=O)CN2CCOCC2)[C@H](C)CN([C@@H](C)CO)S3(=O)=O)c1`: the inhibition was 22.3%.

As to `CCCC(=O)Nc1ccc2c(c1)C(=O)N(C)[C@H]1CC[C@@H](CC(=O)N3CCCCC3)O[C@@H]1CO2`, the inhibition was -2.53%.

On to `CCS(=O)(=O)N1CC(=O)N2[C@H](CO)[C@@H](c3ccc(C4=CCCCC4)cc3)[C@@H]2C1`, for which the inhibition is 0.977%.

For the compound `C[C@H](CO)N1C[C@H](C)[C@H](CN(C)C(=O)Nc2ccc(-c3ccccc3)cc2)OCc2ccccc2-c2ccccc2C1=O`, the inhibition was 28.1%.

Turning to `C[C@H](CO)N1C[C@H](C)[C@H](CN(C)Cc2cccnc2)Oc2ncc(-c3ccc(C#N)cc3)cc2C1=O`, the inhibition is 10.9%.

As to `C/C=C/c1cccc(-c2nc(C(=O)N3CCCCC3)cc3c2[C@H](CCO)N(C(=O)NC(C)C)C3)c1`, the inhibition is 1.73%.

With `Cc1ccc(S(=O)(=O)N[C@H]2C=C[C@H](CC(=O)NCc3ccc(Cl)c(Cl)c3)O[C@@H]2CO)cc1`, the inhibition is -5.24%.
